MOR-DOR inv ag-1: inverse agonists of MOR-DOR heterodimerization, primary screen, cell-based, luminescence; cell-based MOR-DOR heterodimer luminescence, inverse agonism; inhibition, % at 9.3 µM; hit rate 0.21% among 340,000; in the data active = inhibition above about 22%, passing the limit was not always enough;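 also: 0% = cells with DMSO and 100% = wells without cells with DMSO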
OPRM1-OPRD1 ag: agonists of OPRM1-OPRD1 heterodimerization, primary screen, cell-based, luminescence; Mu-type opioid receptor (Homo sapiens) + Delta-type opioid receptor (Homo sapiens), …; cells; activation, % at 9.3 µM; hit rate 0.3% among 340,000; in the data active = activation above about 18%;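 also: 0% = vehicle-treated cells and 100% = reference agonist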
HTR5A ag: HTR5A agonists in luminescence cell assay, primary screen, counter-screen for OPRM1-OPRD1 heterodimer agonist project, full-deck HTS; activation, % at 9.3 µM; cell-based; hit rate 0.61% among 340,000; 5-hydroxytryptamine receptor 5A (Homo sapiens), P47898; AID 504692, 2011; in the data active = activation mostly above about 9.5%, no sharp cut-off; inactive = mostly below about 7.6%;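 also: 0% = cells with vehicle only and 100% = reference agonist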
Target sequence (P47898 whole entry, looked up): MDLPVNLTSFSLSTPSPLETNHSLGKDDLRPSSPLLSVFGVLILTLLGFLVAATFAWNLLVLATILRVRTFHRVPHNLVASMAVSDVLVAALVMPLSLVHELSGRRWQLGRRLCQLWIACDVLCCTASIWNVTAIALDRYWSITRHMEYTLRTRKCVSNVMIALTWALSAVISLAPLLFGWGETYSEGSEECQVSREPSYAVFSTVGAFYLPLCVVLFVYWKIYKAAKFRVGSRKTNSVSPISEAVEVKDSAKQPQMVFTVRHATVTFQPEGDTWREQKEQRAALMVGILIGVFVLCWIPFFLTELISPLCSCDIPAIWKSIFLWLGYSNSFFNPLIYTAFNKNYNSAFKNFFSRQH
HTR5A inv ag: HTR5A inverse agonists in luminescence cell assay, primary screen, counter-screen for OPRM1-OPRD1 heterodimer inverse agonist project, full-deck HTS; HTR5A cell line, inverse agonism; inhibition, % at 9.3 µM; hit rate 0.083% among 340,000; 5-hydroxytryptamine receptor 5A (Homo sapiens), P47898; AID 504634, 2011; in the data active = inhibition mostly above about 23%, no sharp cut-off; inactive = mostly below about 18%;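 also: 0% = cells with DMSO and 100% = no-cell wells with DMSO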
MOR-DOR inv ag-2: inverse agonists of MOR-DOR heterodimerization, counter-screen for HTR5A inverse agonist project, cell-based, luminescence. shares compounds with HTR5A inv ag. 190 tested, under 10 active. U2OS counter-screen cells, complementation luminescence. inhibition, % at 9.3 µM;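 also: 0% = cells with DMSO and 100% = wells without cells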
HTR5A inv confrm: HTR5A inverse agonists, retest of hits, confirmation, cell-based, luminescence; shares compounds with HTR5A inv ag; inhibition, % at 9.3 µM; AID 504916, 2011; 190 tested, under 10 active; HTR5A-expressing cells, inverse agonism;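 also: 0% = cells with DMSO and 100% = no cells with DMSO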
The depositor's hits bear a star; i = inactive; / = no result given. Hits are enriched below; roughly 1.1% of the tested compounds scored in any of these assays. Unless noted, no rule for the calls is given here.

SMILES | MOR-DOR inv ag-1 | OPRM1-OPRD1 ag | HTR5A ag | HTR5A inv ag | MOR-DOR inv ag-2 | HTR5A inv confrm
CCN(C(=O)COC(=O)c1ccc[nH]c1=O)c1cccc2ccccc12 | 15 | -3 | -4 | 14 | / | /
O=C(Nc1nnc(-c2ccccc2)o1)c1nc2ccccc2s1 | 11 | -2 | -15 | 41* | i | 1
O=C(CSc1nnc(C2CC2)n1-c1ccccc1)N1CCNC1=O | -3 | 1 | 5 | -20 | / | /
CC1CC(C)CN(c2ncc3c(n2)CC(c2ccc(Cl)cc2)CC3=O)C1 (stereo not given) | 4 | -1 | -10 | 32* | -13 | -9
Cc1cc(C(=O)c2ccccc2)cc(C)c1O | 14 | -3 | -4 | 16 | / | /
COc1ccc(NC(=O)C(=O)NCC2CCCN2S(=O)(=O)c2ccc(C)cc2)cc1 (stereo not given) | 15 | -3 | 8 | -19 | / | /
CC(=O)N1CCc2ccccc2C1CC(=O)O (stereo not given) | 6 | -1 | 2 | 43* | -13 | -14
C/C(=N\Nc1nc(N2CCOCC2)nc(N2CCOCC2)n1)c1cccs1 | 18 | -3 | -8 | 23* | -17 | -7
COCc1nnc(NC(=O)c2ccc(S(=O)(=O)N(C)Cc3ccccc3)cc2)o1 | -4 | 1 | -13 | 33* | 26 | 4
O=C(CN1CCN(S(=O)(=O)c2ccc(F)cc2)CC1)NC1CCCC1 | 7 | -1 | 0 | 35* | -17 | 6
COc1ccc(S(=O)(=O)N(Cc2ccccc2)Cc2nc3ccccc3c(=O)[nH]2)cc1 | -12 | 3 | 0 | -6 | / | /
CCN(CC)c1ccc2nc3ccc(N)cc3[n+](-c3ccccc3)c2c1 | 15 | -3 | -14 | 36* | -4 | 37
O=[N+]([O-])c1cccc(/C=N/Nc2nc(NCc3ccccc3)nc(N3CCOCC3)n2)c1O | 15 | -3 | -32 | 88* | 0 | 12
CCn1c(-c2ccc(-c3ccccc3)cc2)c[nH]c1=S | 0 | 0 | -10 | 33* | -309 | -11
COCCCNC(=O)c1ccc2c(=O)n(Cc3ccc4c(c3)OCO4)c(=S)[nH]c2c1 | 4 | -1 | 3 | 57* | -3 | -13
COc1ccc(Cl)cc1NC(=O)Nc1cnccn1 | 2 | 0 | -16 | 41* | -51 | -3
COc1ccccc1-c1nnc(NC(=O)CCS(=O)(=O)c2ccccc2)o1 | 13 | -2 | -1 | 40* | -8 | 2
COc1ccc(OCC(=O)Nc2cccc(OC)c2)cc1 | 14 | -3 | 5 | -20 | / | /
Cc1ccccc1NC(=O)c1ccc(NC(=O)C2CCCO2)cc1 (stereo not given) | 2 | 0 | -1 | -4 | / | /
CCc1c(C)sc(NC(=O)C2CC(c3c(F)cccc3Cl)=NO2)c1C#N (stereo not given) | -12 | 2 | -9 | 33* | -47 | -8
O=C(O)/C=C/C(=O)Nc1ccc2nccnc2c1 | 8 | -2 | -3 | -20 | / | /
CCn1c(SCC(=O)Nc2cccc(OC)c2)nc2ccccc2c1=O | 5 | -1 | -1 | 4 | / | /
Cc1c2n(c3ccccc13)CCN(C)C2 | 12 | -2 | 4 | -10 | / | /
CC(C)NC(=O)c1cnc(N2CCN(c3ccccn3)CC2)c2ccccc12 | 0 | 0 | 4 | 44* | -18 | 5
CC[C@]1(C(=O)OC)[C@H]2C(=O)N(C)C(=O)[C@H]2[C@H]2CN=C(SCc3ccc(C)cc3)N21 | 13 | -3 | 4 | -14 | / | /
SMILES | MOR-DOR inv ag-1 | OPRM1-OPRD1 ag | HTR5A ag | HTR5A inv ag | MOR-DOR inv ag-2 | HTR5A inv confrm
Cc1ccc(C(=O)NNC(=O)/C=C\C(=O)O)cc1 | 1 | 0 | 4 | -13 | / | /
CC(=O)N1N=C(c2ccc(NS(=O)(=O)c3ccccc3)cc2)CC1c1ccco1 (stereo not given) | 12 | -3 | -6 | 15 | / | /
O=C(c1cccnc1)c1cccnc1 | -15 | 2 | -1 | 3 | / | /
CCOc1cc(/C=N/NC(=O)c2cccs2)cc([N+](=O)[O-])c1O | 22 | -4 | -9 | 25* | 55* | -4
CCOC(=O)[C@@H]1[C@H]2COc3cc(OC)ccc3[C@H]2N2C(=O)N(c3ccc(OC)cc3)C(=O)[C@]12C | 6 | -1 | -3 | -11 | / | /
COc1ccc2nc(C)cc(N/N=C/c3cccc(OC)c3O)c2c1 | -20 | 4 | 2 | -8 | / | /
NC(=O)C1CCN(CC(=O)NC(=O)NC2CCCC2)CC1 | -2 | 0 | 0 | 0 | / | /
COc1ccc(CN2C(=O)C(Cc3ccccc3)Nc3ncnc(N4CCN(c5ccccc5)CC4)c32)cc1 (stereo not given) | 41 | -9 | -15 | 44* | 21 | 55*
Cc1cc(C)n(-c2ccc(C(=O)N3CCN(S(=O)(=O)c4ccc(Cl)cc4)CC3)cc2)n1 | 16 | -4 | -4 | 9 | / | /
COc1cc2nc(C3CCC3)nc(N3CCN(c4ccccn4)CC3)c2cc1OC | 8 | -1 | 1 | 52* | -23 | -2
O=C(NNc1ccc([N+](=O)[O-])cn1)Nc1ccc(N=Nc2ccccc2)cc1 | -14 | 3 | -9 | 36* | -45 | 18
COC(=O)c1cc(NS(=O)(=O)c2ccc(C(C)C)cc2)ccc1N1CCOCC1 | -2 | 0 | 0 | 0 | / | /
N#CC(C#N)=C(N)/C(C#N)=C/c1cc(O)c(O)c(O)c1 | -4 | 1 | -8 | 30* | 20 | 1
O=C1/C(=C/c2ccccc2)N=C(N2CCOCC2)N1c1cccc(Cl)c1 | 7 | -1 | 2 | 33* | -24 | 4
COc1ccc(OC)c(S(=O)(=O)Nc2ccccc2C(=O)N2CCCCC2)c1 | 0 | 0 | -1 | 45* | -4 | -5
N#C/C(=C\c1ccc(O)c(O)c1)C(=O)c1ccc(O)c(O)c1 | 4 | -1 | 10 | -34 | / | /
CCC(CC)CN1C(N(C)C)=NC[C@@H]1CC(C)C | 3 | -1 | 6 | -14 | / | /
Cc1ccc(N=C2C(=O)Nc3ccc(Br)cc32)cc1 | 24 | -5 | -2 | 6 | / | /
Cc1ccc2nc3c(c(Nc4cccc(O)c4)c2c1)CCC3 | 6 | -1 | 2 | -7 | / | /
C=CCn1c(SCC(=O)Nc2ccc(F)cc2)nc2cc(C(=O)O)ccc2c1=O | 3 | -1 | 2 | 43* | -13 | -85
CC(=O)N1CCc2c(sc(NC(=O)c3ccc([N+](=O)[O-])o3)c2C#N)C1 | -40 | 6 | -13 | 32* | 24 | -5
O=C(NCc1nnc(SCC(=O)N2CCCC2)o1)c1ccccc1 | 12 | -3 | -18 | 45* | i | -99
Cc1ccc(C(=O)OCC(=O)N(CC(C)C)c2c(N)n(Cc3ccccc3)c(=O)[nH]c2=O)o1 | 14 | -3 | 1 | -3 | / | /
